Assay results reported in PubChem BioAssay (NCI).
About 79,000 compounds went through this panel and 15% of them were active in at least one assay; those are over-represented in the sample as a whole. Values without a mark were called inactive. Active and inactive are the calls of the source. Rule as the data show it: active = growth inhibition above about 70%; inactive = the rest.

How the values were obtained:
[1] = NCI Yeast Anticancer Drug Screen. Data for the rad50 strain (AID 155);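 also: 0% = growth of vehicle-only cultures of the same strain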; details: S. cerevisiae rad50 strain growth inhibition; at 50.0 µM; hits give high values
In short: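 Cells are treated with compound, grown, and their growth is then scored against vehicle-only cultures of the same repair-deficient yeast strain.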

[2] = NCI Yeast Anticancer Drug Screen. Data for the mec2-1 strain (AID 157); details: S. cerevisiae mec2-1 strain, at 50.0 µM, hits give high values
In short: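 Yeast mec2-1 mutant treated with compound. Readout: growth inhibition vs vehicle controls.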

[3] = NCI Yeast Anticancer Drug Screen. Data for the sgs1 mgt1 strain (AID 161);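 also: 0% = growth of cultures given vehicle only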; details: S. cerevisiae sgs1 mgt1 strain, at 50.0 µM, hits give high values
In short: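 Mutant yeast exposed to compound; growth scored against vehicle-only wells.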

[4] = NCI Yeast Anticancer Drug Screen. Data for the cln2 rad14 strain (AID 165);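 also: 0% = growth equal to vehicle treated cultures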; details: S. cerevisiae cln2 rad14 strain, at 50.0 µM, hits give high values
In short: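 cln2 rad14 yeast strain; compound exposure; growth inhibition read vs vehicle controls.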

[5] = NCI Yeast Anticancer Drug Screen. Data for the bub3 strain (AID 167); details: S. cerevisiae bub3 mutant strain, at 50.0 µM, hits give high values
In short: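 Part of a panel of yeast mutants defective in DNA damage repair or cell cycle regulation. Each strain is grown with compound, and inhibition is calculated relative to solvent-treated cultures.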

[6] = NCI Yeast Anticancer Drug Screen. Data for the mlh1 rad18 strain (AID 175); details: S. cerevisiae mlh1 rad18 strain growth inhibition; at 50.0 µM; hits give high values
In short: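 Yeast w/ defined DNA-repair lesions; compound exposure; growth vs vehicle controls → % inhibition.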

Compound	growth inhibition [1] [%]	growth inhibition [2] [%]	growth inhibition [3]	growth inhibition [4] [%]	growth inhibition [5] [%]	growth inhibition [6] [%]
COc1ccc(/C=C2/CSCC3=C2NC(=S)NC3c2ccc(OC)c(OC)c2OC)c(OC)c1OC (centres undefined)	12.8	13.9	37%	34.6	48.4	10.9
COc1ccc(C(Cc2ccccc2)Nc2ccccc2)cc1 (centres undefined)	4.1	-6.7	28.6%	-17	-0.95	-1.2
CCOc1nc(C)cc(C(=O)OC)c1C#N	18.4	15.7	19.6%	17.4	0.3	2
CCOC(=O)c1ccc(N=C2C(=S)N(c3ccc(C(=O)OCC)cc3)C(=N)N2/N=C/c2ccccc2)cc1	19.4	13.4	11.5%	-4.55	31.9	1.95
COC(=O)Cc1cc(=O)c2cc(C)ccc2[nH]1	0.9	3.6	-2.7%	-29.6	-13.9	-1.15
O=C(Nc1ccccc1SC(=O)OCc1ccccc1)OCc1ccccc1	30.2	4.8	11.6%	38.6	1.95	1.3
CC(C)OCC(O)CNCCN (centres undefined)	-30.8	-20.9	-7.9%	-2.5	-21	-0.75
CCCCCCCCCCCCCCCCCCS	-1.15	-25.3	-7.85%	-14.7	8.3	-5.7
CCCC1CC(=O)NC1C(=O)O (centres undefined)	-8.75	-7.85	-6.85%	-21.9	-5.25	-24.4
Cc1cccc(Cl)c1N=Nc1c(C)nn(C(N)=S)c1C	29.8	8.75	38%	-33	-0.55	17.1
O=C(CCBr)OCc1ccccc1	-12.5	-7.45	1.1%	-20.8	-26.2	25
CC(=O)NNc1nc(C)c(C(/C=C/c2ccc([N+](=O)[O-])cc2)=N/NC(N)=O)s1	23.6	-12.7	24.2%	16.6	8.75	10.3
CN(C)Cc1cccc(C(F)(F)F)c1C(O)c1ccccc1 (centres undefined)	7.75	-10.2	-5.3%	3.9	7.7	-14.7
C/C=C1\C(=O)OC2CCN3CCC(COC(=O)C(C)(O)C(C)C1O)C23 (centres undefined)	11.2	-7.65	-24.6%	-13.7	-46.5	-60.2
COC(=O)c1ccccc1C(=O)c1ccccc1	-2.5	9.2	3.8%	-4.75	-5.95	8.4
CN1C(C(=O)Nc2nccs2)=C(O)c2ccccc2S1(=O)=O	2.15	7.35	19.9%	-11.2	7.05	21.6
Cc1nc(Cl)c2cnccn12	-4.2	-1.85	7.8%	-37.5	-1.25	0.2
O=C(O)c1cc(Br)sc1Br	8.75	-12.4	-8.8%	0.7	-9.6	-15.1
c1ccc(C2SCCN2c2ccccc2)cc1 (centres undefined)	9.2	-0.35	-20.4%	9.95	11.8	-14.4
Cc1cc(C)c(/C=C\C(=O)c2ccccc2)c(C)c1	9.75	-7.65	-4.3%	-37.9	6.15	-15.5

Compound	growth inhibition [1] [%]	growth inhibition [2] [%]	growth inhibition [3]	growth inhibition [4] [%]	growth inhibition [5] [%]	growth inhibition [6] [%]
CCC(CO)(C(=O)O)c1ccccc1 (centres undefined)	1.85	22.2	4.95%	46.9	4.6	2.3
CC/C(C)=N\NC(N)=O	6.85	6.7	-29.7%	-16.1	0.1	6.9
CC(C)CN(CC(C)C)C(=O)C1CCCC[C@@H]1C(=O)O (some centres undefined)	16.9	15.2	5.8%	18.7	16.4	22.4
Cn1nnc2c1C(=O)c1ccccc1C2=O	0.6	-14	29.4%	-50.3	-8.5	-0.7
O=C(/C=C\c1ccccc1)c1ccc(-c2ccc([N+](=O)[O-])cc2)cc1	10.4	11.4	9.05%	-3.65	4.8	22.6
N=C(N)c1nc2ccccc2s1	6.2	-13.5	17.4%	7.65	24	5.3
CC(=O)Oc1ccc2c(c1)CC[C@@H]1C2[C@@H](O[N+](=O)[O-])C[C@@]2(C)C1CC[C@@H]2O (some centres undefined)	25.5	43.3	77.2% (active)	62	31.9	57.8
CNC(=O)N(C)c1cc(N(C)C)nc(OC)n1	-16.4	-34.6	-19.4%	-9.4	-20.8	-23.4
Nc1nc([O-])c([I+]c2ccccc2)c(=O)[nH]1	-17.5	-11.8	3.7%	-8.5	0.15	-6.45
Nc1nc2nsnc2nc1N	1.9	12.3	13.6%	-57.9	1.2	23.9
CN(CC1CCCCC1=O)CC1CCCCC1=O (centres undefined)	8.65	10.2	-11.1%	-8.8	19	-3.55
COc1ccc2ncc(COC(=O)NC3CCCCC3)c(COC(=O)NC3CCCCC3)c2c1	36.9	-2.1	24.4%	-0.6	-4.25	22.5
Cc1ncc(CO)c(Nc2ccccc2)n1	1.85	5.8	-0.25%	-25.5	-4.8	8.4
CCCCC(O)(CC)CC	3.3	-23.9	-3.6%	5.5	-16.4	15.2
Cn1nnc2c(C(N)=O)ncn2c1=O	-11.4	-18.5	-28.5%	-25.2	-26.6	-77
Cc1nn(C(=S)S)c(C)c1N=Nc1ccc(O)cc1	9.3	10.5	16.9%	-16.7	5.35	18.6
OCC1OC2OC(c3ccccc3)(c3ccc(OCc4ccccc4)nc3OCc3ccccc3)OC2C1O (centres undefined)	25.9	2.6	0.6%	14.8	-10.4	2.8
CC(CNC(N)=O)NC(N)=O (centres undefined)	-23.8	-15.8	-32.4%	11.4	-19.6	-24.4
Cc1nc(C)c(C(=O)NN)cc1C(=O)NN	9.05	-3.7	-4.6%	7.45	-0.7	-14.7
